The campaign covered roughly 5,500 compounds. About 2,000 (36%) were called active. Roughly 18% stayed inconclusive and do not appear here. Rule as the data show it: active = normalized growth mostly below about 0.91 (no sharp cut-off); inconclusive = no clear call, values can overlap the other calls; inactive = mostly above about 0.92. The list shows a part of the results.
Assay: chemical genetic growth profiling, strain panel (AID 1159580);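 also: tested at 20 µM; growth read once vehicle control cultures reached saturation at 30 °C; 1 = growth at the plate median or of vehicle wells; lower values mean less growth of the strain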
Conditions: growth OD

Measured: normalized growth

CC(=O)O[C@H]1C[C@@]2(C)[C@@H](C[C@@H](O)C3[C@]2(C)CC[C@H]2[C@H](C)[C@H](O)CC[C@]32C)/C1=C(/CCC=C(C)C)C(=O)O (some centres undefined)
inactive: S. cerevisiae deletion strains, locus YJL187C, strain SWE1 (second series), hits give low values 1.01 | S. cerevisiae deletion strains, locus YJL187C, strain SWE1, hits give low values 1.04 | S. cerevisiae deletion strains, locus YJR043C, strain POL32, hits give low values 1 | S. cerevisiae deletion strains, locus YJR066W, strain TOR1, hits give low values 0.983 | S. cerevisiae deletion strains, locus YKL009W, strain mrt4, hits give low values 0.99 | S. cerevisiae deletion strains, locus YKL068W, hits give low values 1.01 | S. cerevisiae deletion strains, locus YKL085W, strain MDH1 (second series), hits give low values 0.997 | S. cerevisiae deletion strains, locus YKL085W, strain MDH1, hits give low values 0.997 | S. cerevisiae deletion strains, locus YKL160W, strain elf1, hits give low values 1.07 | S. cerevisiae deletion strains, locus YKL190W, strain CNB1, hits give low values 1.01 | S. cerevisiae deletion strains, locus YKR001C, strain vps1, hits give low values 1.03 | S. cerevisiae deletion strains, locus YKR026C, strain gcn3, hits give low values 1.01 | S. cerevisiae deletion strains, locus YKR091W, strain srl3, hits give low values 1.03 | S. cerevisiae deletion strains, locus YLL001W, strain dnm1, hits give low values 1.04 | S. cerevisiae deletion strains, locus YLL026W, hits give low values 1.02 | S. cerevisiae deletion strains, locus YLL041C, strain sdh2, hits give low values 1.02 | S. cerevisiae deletion strains, locus YLR027C, strain aat2, hits give low values 1.01 | S. cerevisiae deletion strains, locus YLR039C, strain RIC1, hits give low values 0.996 | S. cerevisiae deletion strains, locus YLR058C, strain SHM2, hits give low values 1.04 | S. cerevisiae deletion strains, locus YLR102C, strain apc9, hits give low values 1.02 | S. cerevisiae deletion strains, locus YLR113W, strain HOG1, hits give low values 0.957 | S. cerevisiae deletion strains, locus YLR221C, strain rsa3, hits give low values 1.06 | S. cerevisiae deletion strains, locus YLR258W, strain gsy2, hits give low values 1.03 | S. cerevisiae deletion strains, locus YLR262C, strain YPT6 (second series), hits give low values 0.991 | S. cerevisiae deletion strains, locus YLR262C, strain YPT6, hits give low values 0.997 | S. cerevisiae deletion strains, locus YLR268W, strain sec22, hits give low values 1.01 | S. cerevisiae deletion strains, locus YLR320W, strain mms22, hits give low values 1.06 | S. cerevisiae deletion strains, locus YLR330W, strain CHS5, hits give low values 1.01 | S. cerevisiae deletion strains, locus YLR342W, strain FKS1 (second series), hits give low values 1.03 | S. cerevisiae deletion strains, locus YLR342W, strain FKS1, hits give low values 1.04 | S. cerevisiae deletion strains, locus YLR357W, strain rsc2, hits give low values 1.1 | S. cerevisiae deletion strains, locus YLR370C, strain arc18, hits give low values 1.03 | S. cerevisiae deletion strains, locus YLR371W, strain rom2, hits give low values 1.01 | S. cerevisiae deletion strains, locus YLR384C, strain iki3, hits give low values 1.04 | S. cerevisiae deletion strains, locus YLR418C, strain cdc73, hits give low values 1.05 | S. cerevisiae deletion strains, locus YML016C, strain PPZ1, hits give low values 1 | S. cerevisiae deletion strains, locus YML032C, strain rad52, hits give low values 1.02 | S. cerevisiae deletion strains, locus YML120C, strain ndi1, hits give low values 1.05 | S. cerevisiae deletion strains, locus YML124C, strain tub3, hits give low values 1.03 | S. cerevisiae deletion strains, locus YMR058W, strain fet3, hits give low values 1.03 | S. cerevisiae deletion strains, locus YMR078C, strain ctf18, hits give low values 1.02 | S. cerevisiae deletion strains, locus YMR125W, strain sto1, hits give low values 1.04 | S. cerevisiae deletion strains, locus YMR129W, hits give low values 1.02 | S. cerevisiae deletion strains, locus YMR205C, strain PFK2, hits give low values 1.04 | S. cerevisiae deletion strains, locus YMR223W, strain ubp8, hits give low values 1.05 | S. cerevisiae deletion strains, locus YMR231W, strain pep5, hits give low values 1.02 | S. cerevisiae deletion strains, locus YMR307W, strain GAS1, hits give low values 0.995 | S. cerevisiae deletion strains, locus YNL067W, strain RPL9B, hits give low values 1.01 | S. cerevisiae deletion strains, locus YNL071W, strain lat1, hits give low values 1.03 | S. cerevisiae deletion strains, locus YNL153C, strain GIM3, hits give low values 1.02 | S. cerevisiae deletion strains, locus YNL183C, strain NPR1, hits give low values 0.936 | S. cerevisiae deletion strains, locus YNL209W, strain ssb2, hits give low values 1.03 | S. cerevisiae deletion strains, locus YNL233W, strain BNI4, hits give low values 1.01 | S. cerevisiae deletion strains, locus YNL248C, strain rpa49, hits give low values 1.05 | S. cerevisiae deletion strains, locus YNL250W, strain rad50, hits give low values 1.03 | S. cerevisiae deletion strains, locus YNL271C, strain bni1, hits give low values 1.02 | S. cerevisiae deletion strains, locus YNL298W, strain CLA4, hits give low values 1.02 | S. cerevisiae deletion strains, locus YNL307C, strain MCK1, hits give low values 1.03 | S. cerevisiae deletion strains, locus YNL322C, strain KRE1 (second series), hits give low values 1.05 | S. cerevisiae deletion strains, locus YNR049C, strain mso1, hits give low values 1.05 | S. cerevisiae deletion strains, locus YNR052C, strain pop2, hits give low values 1.03 | S. cerevisiae deletion strains, locus YOL012C, strain htz1 1.07 | S. cerevisiae deletion strains, locus YOL147C, strain pex11, hits give low values 1.04 | S. cerevisiae deletion strains, locus YOR001W, strain rrp6, hits give low values 1.01 | S. cerevisiae deletion strains, locus YOR061W, strain CKA2, hits give low values 0.999 | S. cerevisiae deletion strains, locus YOR069W, strain VPS5, hits give low values 1.02 | S. cerevisiae deletion strains, locus YOR070C, strain gyp1, hits give low values 1.03 | S. cerevisiae deletion strains, locus YOR080W, strain dia2, hits give low values 1.04 | S. cerevisiae deletion strains, locus YOR083W, strain WHI5, hits give low values 1.06 | S. cerevisiae deletion strains, locus YOR106W, strain vam3, hits give low values 1.04 | S. cerevisiae deletion strains, locus YOR136W, strain idh2, hits give low values 1.02 | S. cerevisiae deletion strains, locus YOR144C, strain elg1, hits give low values 1.02 | S. cerevisiae deletion strains, locus YOR184W, strain ser1, hits give low values 1.02 | S. cerevisiae deletion strains, locus YOR231W, strain MKK1, hits give low values 0.956 | S. cerevisiae deletion strains, locus YOR265W, strain rbl2, hits give low values 1.02 | S. cerevisiae deletion strains, locus YOR270C, strain vph1, hits give low values 1 | S. cerevisiae deletion strains, locus YOR290C, strain snf2, hits give low values 0.974 | S. cerevisiae deletion strains, locus YOR316C, strain cot1, hits give low values 1.02 | S. cerevisiae deletion strains, locus YPL051W, strain arl3, hits give low values 1.04 | S. cerevisiae deletion strains, locus YPL078C, strain atp4, hits give low values 1.02 | S. cerevisiae deletion strains, locus YPL106C, strain sse1, hits give low values 1.07 | S. cerevisiae deletion strains, locus YPL240C, strain hsp82, hits give low values 1.03 | S. cerevisiae deletion strains, locus YPL256C, strain CLN2, hits give low values 0.986 | S. cerevisiae deletion strains, locus YPR119W, strain clb2, hits give low values 1.02 | S. cerevisiae deletion strains, locus YPR141C, strain kar3, hits give low values 1.03 | S. cerevisiae deletion strains, locus YPR163C, strain tif3, hits give low values 1.04 | S. cerevisiae deletion strains, locus YPR167C, strain met16, hits give low values 1.03 | S. cerevisiae deletion strains, strain wtn01, hits give low values 1.02 | S. cerevisiae strains, strain wild type, hits give low values 1.01

Source: PubChem BioAssay AID1159580 (chemical genetic matrix, 2015)
